Test results reported in the supplement of paper PMC9492666.
Counter-ions that a name gives are not always drawn.

Tested on: MDA-MB-231
Experiment: relative cell viability, compound alone, vs DMSO (fraction of DMSO control); higher = less growth inhibition
Conditions: 72 h
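Further: viability read out with the CCK-8 kit in 96-well plates, screening a set of 303 compounds acting on lipid metabolism targets.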

Question: How did the relative cell viability turn out when `O=C(O)/C=C/c1ccc(O)c(O)c1` [Caffeic Acid] was run?
Answer: The relative cell viability was 0.874.

Question: With `CC(O)(CC(=O)O)CC(=O)O` [Meglutol] as the compound, how does the relative cell viability read?
Answer: Its relative cell viability is 0.891.

Question: How did the relative cell viability turn out when `CC(C)(O)[C@@H]1Cc2cc3ccc(=O)oc3cc2O1` [marmesin] was run?
Answer: Its relative cell viability is 0.866.

Question: Which relative cell viability does the source give for `O=P(O)(O)OC(CO)CO` [β-Glycerol phosphate disodium salt pentahydrate] here?
Answer: Its relative cell viability is 0.874.

Question: With `CN(C)c1cccc(-c2c3c(=O)n(-c4ccccc4Cl)[nH]c3cc(=O)n2C)c1` as the compound, how does the relative cell viability read?
Answer: The relative cell viability was 0.974.

Question: For `CC(C)OC(=O)CCC/C=C\C[C@@H]1[C@@H](CC[C@@H](O)CCc2ccccc2)[C@H](O)C[C@@H]1O` [Latanoprost], which relative cell viability is on record?
Answer: The relative cell viability was 0.88.

Question: `CC(C)=CCC[C@](C)(O[C@@H]1O[C@H](CO)[C@@H](O)[C@H](O)[C@H]1O)[C@H]1CC[C@]2(C)[C@@H]1[C@H](O)C[C@@H]1[C@@]3(C)CC[C@H](O[C@@H]4O[C@H](CO)[C@@H](O)[C@H](O)[C@H]4O[C@@H]4O[C@H](CO)[C@@H](O)[C@H](O)[C@H]4O)C(C)(C)[C@@H]3CC[C@]12C` [Ginsenoside Rd] was tested. Which relative cell viability did it give?
Answer: Its relative cell viability is 0.896.

Question: Which relative cell viability does the source give for `COC(=O)N(CC(=O)O)Cc1cccc(OCc2nc(-c3ccc(Cl)cc3)oc2C)c1` here?
Answer: The relative cell viability was 0.834.

Question: `O=c1c(-c2ccc(O)cc2)coc2cc(O)ccc12` [Daidzein] was tested. Which relative cell viability did it give?
Answer: The relative cell viability was 0.863.

Question: `CC(C)[C@H](N=C(NS(=O)(=O)c1ccc(Cl)cc1)N1C[C@H](c2ccccc2)C(c2ccc(Cl)cc2)=N1)C(N)=O` was tested. Which relative cell viability did it give?
Answer: Its relative cell viability is 0.893.

Question: For `CC(C)OC(=O)C(C)(C)Oc1ccc(C(=O)c2ccc(Cl)cc2)cc1` [Fenofibrate], which relative cell viability is on record?
Answer: The relative cell viability was 0.955.

Question: How did the relative cell viability turn out when `O=c1ccc2cc(O)c(O)cc2o1` [Esculetin] was run?
Answer: The relative cell viability was 0.672.

Question: For `CC(C)=CCC[C@](C)(O)[C@H]1CC[C@]2(C)[C@@H]1[C@H](O)C[C@@H]1[C@@]3(C)CC[C@H](O)C(C)(C)[C@@H]3[C@@H](O)C[C@]12C` [(20S)-Protopanaxatriol], which relative cell viability is on record?
Answer: The relative cell viability was 1.

Question: For `COc1ccc(-c2coc3cc(OC)ccc3c2=O)cc1` [4',7-Dimethoxyisoflavone], which relative cell viability is on record?
Answer: Its relative cell viability is 0.693.

Question: Which relative cell viability does the source give for `CCCCCCCCCCCCCCOc1ccc(C(=O)OCC(=O)N(C)CC(=O)OCC)o1` [Olumacostat Glasaretil] here?
Answer: Its relative cell viability is 0.863.

Question: How did the relative cell viability turn out when `O=C1/C(=C/c2cccs2)CC/C1=C\c1cccs1` was run?
Answer: The relative cell viability was 0.84.

Question: How did the relative cell viability turn out when `CCc1c(-c2ccccc2)c(-c2ccccc2)nn1-c1ccccc1-c1cccc(OCC(=O)O)c1` was run?
Answer: The relative cell viability was 0.994.

Question: `COc1cc(F)c(C(C)C)cc1-c1ccc(C(F)(F)F)cc1CN1C(=O)O[C@H](c2cc(C(F)(F)F)cc(C(F)(F)F)c2)[C@@H]1C` [Anacetrapib] was tested. Which relative cell viability did it give?
Answer: Its relative cell viability is 0.877.

Question: With `Cc1nc2c([nH]1)c(=O)n(C)c(=O)n2Cc1ccco1` [Furafylline] as the compound, how does the relative cell viability read?
Answer: The relative cell viability was 0.924.

Question: With `O=C(CCCCCCCC(=O)NCCO)NCCO` [Adelmidrol] as the compound, how does the relative cell viability read?
Answer: Its relative cell viability is 1.04.

Question: `O=C(Nc1cccnc1)N1CCC(Cc2cccc(Oc3ccc(C(F)(F)F)cn3)c2)CC1` was tested. Which relative cell viability did it give?
Answer: Its relative cell viability is 1.01.

Question: Which relative cell viability does the source give for `CC[C@H]1[C@@H](O)[C@@H]2[C@H](CC[C@]3(C)[C@@H]([C@H](C)CCC(=O)O)CC[C@@H]23)[C@@]2(C)CC[C@@H](O)C[C@@H]12` [Obeticholic Acid] here?
Answer: Its relative cell viability is 0.856.

Question: With `Cc1cc(=O)oc2c(O)c(O)ccc12` [7,8-Dihydroxy-4-methylcoumarin] as the compound, how does the relative cell viability read?
Answer: The relative cell viability was 1.02.

Question: How did the relative cell viability turn out when `CCOC(=O)N1c2ccc(C(F)(F)F)cc2[C@@H](N(Cc2cc(C(F)(F)F)cc(C(F)(F)F)c2)C(=O)OC)C[C@H]1CC` [Torcetrapib] was run?
Answer: Its relative cell viability is 0.781.

Question: With `N=C(N)NC(=N)NCCc1ccccc1` [Phenformin hydrochloride] as the compound, how does the relative cell viability read?
Answer: The relative cell viability was 0.868.

Question: How did the relative cell viability turn out when `N[C@@H](Cc1c[nH]cn1)C(=O)O` [histidine] was run?
Answer: The relative cell viability was 1.03.

Question: Which relative cell viability does the source give for `C=C(C)[C@@H]1CC[C@]2(CO)CC[C@]3(C)[C@H](CC[C@@H]4[C@@]5(C)CC[C@H](O)C(C)(C)[C@@H]5CC[C@]43C)[C@@H]12` [Betulin] here?
Answer: Its relative cell viability is 0.907.

Question: How did the relative cell viability turn out when `CCCCCCS(=O)(=O)NC(=O)c1ccc(CSCc2ccc(-c3ccccc3)cc2)cc1` was run?
Answer: Its relative cell viability is 0.91.

Question: Which relative cell viability does the source give for `CCCc1cc(-c2nc(-c3ccc(NS(C)(=O)=O)cc3)cs2)ccn1` here?
Answer: The relative cell viability was 0.926.

Question: With `CN1c2ccccc2C(=O)Nc2cnc(Nc3ccc(N4CCC(O)CC4)cc3)nc21` as the compound, how does the relative cell viability read?
Answer: Its relative cell viability is 0.55.

Question: `COc1ccc2c(c1)CCC1C2CCC2(C)C(NCCCCCCN3C(=O)C=CC3=O)CCC12` (centres undefined) was tested. Which relative cell viability did it give?
Answer: The relative cell viability was 0.806.

Question: For `CC[C@H](C)C(=O)O[C@H]1C[C@H](O)C=C2C=C[C@H](C)[C@H](CC[C@@H](O)C[C@@H](O)CC(=O)O)[C@H]21` [Pravastatin sodium], which relative cell viability is on record?
Answer: Its relative cell viability is 0.964.

Question: Which relative cell viability does the source give for `O=C(Nc1ccncc1)c1cc([N+](=O)[O-])ccc1Cl` here?
Answer: Its relative cell viability is 0.831.

Question: Which relative cell viability does the source give for `COC(=O)CN(c1ccc(CN(c2ccc(OCc3ccc(C)cc3)c(C(=O)OC)c2)S(=O)(=O)Cc2ccccc2)cc1)S(C)(=O)=O` here?
Answer: The relative cell viability was 0.921.

Question: With `COc1ccc(-c2coc3cc(O)cc(O)c3c2=O)cc1` [Biochanin A] as the compound, how does the relative cell viability read?
Answer: Its relative cell viability is 0.729.

Question: Which relative cell viability does the source give for `O=c1cc(-c2ccc(O)c(-c3c(O)cc(O)c4c(=O)cc(-c5ccc(O)cc5)oc34)c2)oc2cc(O)cc(O)c12` [Amentoflavone] here?
Answer: Its relative cell viability is 0.812.

Question: Which relative cell viability does the source give for `COc1cc(N(C)C)cc(CN(C)CCc2ccc([N+](=O)[O-])cc2)c1O` [CDC25 Phosphatase Inhibitor I] here?
Answer: Its relative cell viability is 0.976.

Question: Which relative cell viability does the source give for `CC(C)c1c(C(=O)Nc2ccccc2)c(-c2ccccc2)c(-c2ccc(F)cc2)n1CC[C@@H](O)C[C@@H](O)CC(=O)O` [Atorvastatin Calcium] here?
Answer: The relative cell viability was 0.569.

Question: Which relative cell viability does the source give for `CC(=O)Oc1cc(C(F)(F)F)ccc1C(=O)O` [Triflusal] here?
Answer: The relative cell viability was 0.982.
